From PubChem BioAssay (Tox21)
Inconclusive results are not listed. Active and inactive are the calls of the source. Unless noted, calls come from the whole dose curve.

Assays:
[1] = Nuclear factor erythroid 2-related factor 2/antioxidant responsive element (Nrf2/ARE) small molecule agonists: qHTS cell viability counter screen in human keratinocytes (AID 1919968; active = well fitted curve in the direction sought with a large enough effect in the repeat runs; an effect the other way counts as inactive or inconclusive; note: nearly all actives have a fitted effect of over 55% in size; note: potency is the fitted concentration of half-maximal effect)
Summary of the method: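 Stably transfected HaCaT (KeratinoSens), 1,500/well. Test agents in DMSO were applied for 23 h, 37 C/5% CO2. CellTiter-Fluor was incubated 1 h before the fluorescence read.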

[2] = Nuclear factor erythroid 2-related factor 2/antioxidant responsive element (Nrf2/ARE) small molecule agonists: luciferase reporter gene qHTS assay in human keratinocytes (AID 1919969); note: nearly all actives have a fitted effect of over 35% in size; note: potency is the fitted concentration of half-maximal effect
[3] = molecular target: Gonadotropin-releasing hormone receptor (Homo sapiens) (UniProt P30968); assay: Human gonadotropin-releasing hormone receptor (GnRHR) small molecule agonists, calcium flux assay in GnRHR-HEK293 cells (AID 1920063); note: nearly all actives have a fitted effect of over 35% in size
Chain of Gonadotropin-releasing hormone receptor (Homo sapiens) (P30968 whole entry, looked up): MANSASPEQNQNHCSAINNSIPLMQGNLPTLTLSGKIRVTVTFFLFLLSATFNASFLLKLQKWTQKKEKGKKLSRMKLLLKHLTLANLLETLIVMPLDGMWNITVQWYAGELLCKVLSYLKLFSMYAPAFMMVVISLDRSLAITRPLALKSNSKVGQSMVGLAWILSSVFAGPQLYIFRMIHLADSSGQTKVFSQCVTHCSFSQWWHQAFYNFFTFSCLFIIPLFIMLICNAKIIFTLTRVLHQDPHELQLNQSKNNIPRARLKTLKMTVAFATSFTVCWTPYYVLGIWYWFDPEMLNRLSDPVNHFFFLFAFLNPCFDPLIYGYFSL
Summary of the method: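 Stable human GnRHR HEK293 line. 18 h plating, then calcium dye for 1 h at 37 C. Agonist-mode compound addition from DMSO stocks; fluorescence monitored 3 min.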

[4] = molecular target: KiSS-1 receptor (Homo sapiens) (UniProt Q969F8); assay: Human kisspeptin (KISS1R) small molecule agonists, calcium flux assay in KISS1R-HEK293 cells (AID 1920064; active = well fitted curve in the direction sought with a large enough effect in the repeat runs; an effect the other way counts as inactive or inconclusive)
Chain of KiSS-1 receptor (Homo sapiens) (Q969F8 whole entry, looked up): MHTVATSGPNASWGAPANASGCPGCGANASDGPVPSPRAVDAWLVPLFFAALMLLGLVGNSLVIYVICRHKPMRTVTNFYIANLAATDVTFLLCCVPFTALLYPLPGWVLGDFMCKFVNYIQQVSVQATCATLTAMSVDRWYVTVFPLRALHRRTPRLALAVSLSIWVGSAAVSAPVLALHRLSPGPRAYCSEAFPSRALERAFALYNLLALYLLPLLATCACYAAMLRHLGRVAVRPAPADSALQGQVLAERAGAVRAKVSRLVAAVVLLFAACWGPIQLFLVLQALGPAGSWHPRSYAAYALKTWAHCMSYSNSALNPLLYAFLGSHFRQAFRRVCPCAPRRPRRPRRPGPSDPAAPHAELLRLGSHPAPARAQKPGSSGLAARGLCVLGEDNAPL
Summary of the method: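 After overnight (18 h) culture at 37 C/5% CO2, human KISS1R-HEK293 cells received calcium dye for 1 h, then test compound; emission at 540 nm (excitation 480 nm) was tracked for 3 min.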

[5] = p53 small molecule agonists, cell-based qHTS assay with human liver microsomes: qHTS cell viability counter screen (AID 1963579); note: nearly all actives have a fitted effect of over 45% in size; note: potency is the fitted concentration of half-maximal effect
Summary of the method: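 Metabolic activation used human liver microsomes and NADPH, both 0.5 mg/mL final, over 16 hours at 37 C on p53RE-bla cells (4,000/well). Cytotoxicity measured by CellTiter-Glo luminescence, 30 min at room temperature.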

[6] = p53 small molecule agonists, cell-based qHTS assay with rat liver microsomes: qHTS cell viability counter screen (AID 1963580); note: nearly all actives have a fitted effect of over 45% in size
Summary of the method: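 After the beta-lactamase ratio was read, CellTiter-Glo was added to the same wells and luminescence measured at 30 min; cells had been treated 16 h at 37 C with compounds, rat liver microsomes and NADPH (0.5 mg/mL final each).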

[7] = p53 small molecule agonists, cell-based qHTS assay: qHTS cell viability counter screen (AID 1963581); note: nearly all actives have a fitted effect of over 45% in size
Summary of the method: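 qHTS counter screen: 16 h compound exposure at 37 C of p53RE-bla HCT-116 cells (4,000 per well, seeded 5 h prior), cell viability by ATP luminescence.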

[8] = molecular target: 5-hydroxytryptamine receptor 2A (Homo sapiens) (UniProt P28223); assay: 5-hydroxytryptamine receptor 2A (HTR2A) small molecule antagonists, cell-based qHTS assay (AID 1963586); note: nearly all actives have a fitted effect of over 45% in size
Chain of 5-hydroxytryptamine receptor 2A (Homo sapiens) (P28223 whole entry, looked up): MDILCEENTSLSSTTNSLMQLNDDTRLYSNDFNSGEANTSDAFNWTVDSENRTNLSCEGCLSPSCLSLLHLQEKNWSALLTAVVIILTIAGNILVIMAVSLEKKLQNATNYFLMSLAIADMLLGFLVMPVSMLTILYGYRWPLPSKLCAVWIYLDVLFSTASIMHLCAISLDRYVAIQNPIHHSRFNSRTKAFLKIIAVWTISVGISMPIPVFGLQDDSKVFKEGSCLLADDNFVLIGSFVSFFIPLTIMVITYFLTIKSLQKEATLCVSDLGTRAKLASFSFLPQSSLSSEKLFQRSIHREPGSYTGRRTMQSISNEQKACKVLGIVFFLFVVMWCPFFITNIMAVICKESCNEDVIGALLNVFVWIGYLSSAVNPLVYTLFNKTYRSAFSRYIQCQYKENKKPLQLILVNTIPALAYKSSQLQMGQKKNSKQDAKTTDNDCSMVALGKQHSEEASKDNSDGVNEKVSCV
Summary of the method: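 CHO cells stably expressing human HTR2A were plated for 18 h at 37 C, then loaded with calcium dye for 1 h. Compounds were preincubated 5 min at room temperature before DOI (4 nM solution) was added. Kinetic fluorescence was read for 3 min.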

[9] = molecular target: 5-hydroxytryptamine receptor 2A (Homo sapiens) (UniProt P28223); assay: 5-hydroxytryptamine receptor 2A (HTR2A) small molecule agonists, cell-based qHTS assay (AID 1963587); note: nearly all actives have a fitted effect of over 30% in size
Summary of the method: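 CHO cells stably expressing human HTR2A, plated 18 h, loaded with calcium dye 1 h at 37 C. Agonist mode: compounds added and intracellular calcium fluorescence recorded kinetically for 2 min at 1 sec intervals.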

[10] = molecular target: Muscarinic acetylcholine receptor M1 (Homo sapiens) (UniProt P11229); assay: Cholinergic receptor muscarinic 1 (CHRM1) small molecule antagonists, cell-based qHTS assay (AID 1963588); note: nearly all actives have a fitted effect of over 40% in size; note: potency is the fitted concentration of half-maximal effect
Chain of Muscarinic acetylcholine receptor M1 (Homo sapiens) (P11229 whole entry, looked up): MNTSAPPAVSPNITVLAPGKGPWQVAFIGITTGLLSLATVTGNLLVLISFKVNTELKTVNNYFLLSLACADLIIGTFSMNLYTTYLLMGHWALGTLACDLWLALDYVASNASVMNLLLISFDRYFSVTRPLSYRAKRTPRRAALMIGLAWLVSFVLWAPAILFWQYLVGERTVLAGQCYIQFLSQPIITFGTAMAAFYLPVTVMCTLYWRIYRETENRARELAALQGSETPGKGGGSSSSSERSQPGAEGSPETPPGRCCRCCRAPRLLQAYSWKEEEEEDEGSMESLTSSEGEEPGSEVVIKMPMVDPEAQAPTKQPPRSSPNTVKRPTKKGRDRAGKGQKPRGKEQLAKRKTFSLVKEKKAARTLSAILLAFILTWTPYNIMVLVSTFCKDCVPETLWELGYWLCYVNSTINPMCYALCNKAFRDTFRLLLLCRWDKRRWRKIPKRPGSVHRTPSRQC
Summary of the method: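 Compounds were tested at 15 concentrations in three independent runs. Dye-loaded CHRM1-CHO cells were exposed 5 min at room temperature before stimulation by acetylcholine added at 50nM. Intracellular calcium was read kinetically on FDSS for 3 min.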

[11] = molecular target: Muscarinic acetylcholine receptor M1 (Homo sapiens) (UniProt P11229); assay: Cholinergic receptor muscarinic 1 (CHRM1) small molecule agonists, cell-based qHTS assay (AID 1963589); note: nearly all actives have a fitted effect of over 35% in size
Summary of the method: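 Kinetic fluorescence (1 s intervals) of calcium-sensitive dye in human M1 CHO cells after compound addition; cells pre-incubated 18 h at 37 C/5% CO2 and dye-loaded 1 h.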

[12] = cAMP Responsive Elements (CRE) small molecule agonists, cell-based qHTS assay (AID 1963590)
Summary of the method: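 Test agents in DMSO were incubated 3 h at 37 C/5% CO2 with CRE-bla HEK 293T cells seeded 18 h earlier; LiveBLAzer B/G FRET substrate was added and read after 2 h at room temperature.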

[13] = cAMP Responsive Elements (CRE) small molecule antagonists, cell-based qHTS assay (AID 1963591; active = well fitted inhibition curve with a large enough effect in the signal ratio in the repeat runs, not every such curve was filed as active; the % refers to the signal ratio)
Summary of the method: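 Reporter line CRE-bla HEK 293T in dialyzed-FBS DMEM; cells preincubated 18 h, treated 3 h with compound plus NKH477 (0.25 uM final); LiveBLAzer FRET, 2 h RT.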

[14] = molecular target: Beta-2 adrenergic receptor (Homo sapiens) (UniProt P07550); assay: Adrenergic beta2 receptor (ADRB2) small molecule agonists, cell-based qHTS assay (AID 1963593);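 note: CHO cells stably overexpressing human ADRB2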
Chain of Beta-2 adrenergic receptor (Homo sapiens) (P07550 whole entry, looked up): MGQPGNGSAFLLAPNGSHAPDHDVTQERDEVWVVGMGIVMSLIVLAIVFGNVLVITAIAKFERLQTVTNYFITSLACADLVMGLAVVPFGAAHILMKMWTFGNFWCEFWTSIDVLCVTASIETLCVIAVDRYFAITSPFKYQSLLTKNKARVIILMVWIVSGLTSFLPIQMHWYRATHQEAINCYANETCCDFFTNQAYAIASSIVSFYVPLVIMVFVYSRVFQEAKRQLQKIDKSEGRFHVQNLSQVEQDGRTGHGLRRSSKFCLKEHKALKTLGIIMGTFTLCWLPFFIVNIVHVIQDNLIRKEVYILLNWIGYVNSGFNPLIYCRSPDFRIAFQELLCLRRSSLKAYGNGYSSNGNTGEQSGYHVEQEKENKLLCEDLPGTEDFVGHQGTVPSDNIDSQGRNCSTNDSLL
Summary of the method: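 CHO cells stably over-expressing ADRB2 were plated overnight at 37C, then dosed with compounds plus a stimulation mix containing 100uM IBMX and 25uM Ro-20-1724 for 0.5hr at room temperature. cAMP was measured by HTRF competition, 1hr.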

[15] = molecular target: D(2) dopamine receptor (Homo sapiens) (UniProt P14416); assay: Dopamine D2 receptor (DRD2) small molecule agonists, cell-based qHTS assay (AID 1963594); note: nearly all actives have a fitted effect of over 35% in size
Chain of D(2) dopamine receptor (Homo sapiens) (P14416 whole entry, looked up): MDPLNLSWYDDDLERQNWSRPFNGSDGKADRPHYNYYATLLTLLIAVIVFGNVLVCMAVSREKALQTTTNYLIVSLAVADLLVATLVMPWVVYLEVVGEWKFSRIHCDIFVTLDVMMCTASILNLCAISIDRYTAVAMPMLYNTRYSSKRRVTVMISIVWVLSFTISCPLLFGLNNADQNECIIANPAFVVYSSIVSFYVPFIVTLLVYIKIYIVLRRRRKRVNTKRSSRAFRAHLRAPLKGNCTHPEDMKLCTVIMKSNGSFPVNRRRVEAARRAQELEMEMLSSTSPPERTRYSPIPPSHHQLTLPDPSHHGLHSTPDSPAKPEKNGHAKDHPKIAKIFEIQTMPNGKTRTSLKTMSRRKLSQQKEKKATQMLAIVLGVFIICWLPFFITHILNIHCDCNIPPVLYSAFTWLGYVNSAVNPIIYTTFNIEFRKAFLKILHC
Summary of the method: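 HEK293 cells stably expressing human DRD2, pre-treated with PDE inhibitor Ro20-1724 (0.1 mM final) and compound 10 min at room temperature, then stimulated with NKH477 (200nM […]) for 30 min. cAMP read by HTRF (665/620 nm).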

[16] = molecular target: D(2) dopamine receptor (Homo sapiens) (UniProt P14416); assay: Dopamine D2 receptor (DRD2) small molecule antagonists, cell-based qHTS assay (AID 1963595; active = well fitted inhibition curve with a large enough effect in the signal ratio in the repeat runs, with a control signal flat; the % refers to the signal ratio)
Summary of the method: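 In this cell-based antagonist screen, compounds act for 10 min at room temperature before a 30 min challenge with 12 nM quinpirole and 200 nM NKH477. cAMP is quantified by HTRF competition in DRD2-HEK293 cells containing 0.1 mM Ro20-1724.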

[17] = molecular target: Beta-2 adrenergic receptor (Homo sapiens) (UniProt P07550); assay: Adrenergic beta2 receptor (ADRB2) small molecule antagonists, cell-based qHTS assay (AID 1963592); note: series mostly up to about 92 µM; nearly all actives have a fitted effect of over 50% in size
Summary of the method: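 Assay format: CHO-ADRB2 cells, 18-20hr seeding at 37C/5% CO2, then compound plus 1nM isoproterenol agonist mix for 0.5hr RT. Homogeneous time-resolved fluorescence cAMP detection after 1hr, expressed as 665/615 nm ratio.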

[18] = p53 small molecule agonists, cell-based qHTS assay with rat liver microsomes (AID 1963578)
Summary of the method: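 Metabolic activation by rat liver microsomes and NADPH, each 0.5 mg/mL final, added right after compounds to p53RE-bla reporter cells (4,000/well, plated 5 h earlier). 16 h at 37 C, then LiveBLAzer substrate for 2 h at room temperature in the dark; fluorescence read-out.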
% is set by controls: 0 for no effect and ±100 for the full control effect.

C=C(C)C1CC=C(C)C(=O)C1 (stereo not given)
active: Potency [5] 32.2 µM
inactive: Potency [1] | Potency [2] | Potency [3] | Potency [4] | Potency [6] | Potency [7] | Potency [8] | Potency [9] | Potency [10] | Potency [11] | Potency [12] | Potency [13] | Potency [14] | Potency [15] | Potency [16]

Cc1ccc(Cl)c(Nc2ccccc2C(=O)O)c1Cl
inactive: Potency [1] | Potency [2] | Potency [3] | Potency [4] | Potency [5] | Potency [6] | Potency [7] | Potency [17] | Potency [14] | Potency [15] | Potency [16]

O=[N+]([O-])c1ccc(O)cc1C(F)(F)F
inactive: Potency [3] | Potency [4] | Potency [18] | Potency [6] | Potency [7] | Potency [8] | Potency [9] | Potency [10] | Potency [11] | Potency [13] | Potency [17] | Potency [15] | Potency [16]
active: Potency [1] 30.6 µM | Potency [2] 68.6 µM

CN(C)C(=O)Nc1ccccc1
inactive: Potency [1] | Potency [2] | Potency [3] | Potency [4] | Potency [5] | Potency [6] | Potency [7] | Potency [8] | Potency [9] | Potency [10] | Potency [11] | Potency [12] | Potency [13] | Potency [17] | Potency [14] | Potency [15] | Potency [16]

Cc1[nH]c(C)c(Cl)c(=O)c1Cl
inactive: activity change, negative = cytotoxicity [1] 5.34% [at 19 µM] | activity, positive = activation [2] 3.75% [at 19 µM] | activity change [3] -0.0007% [at 11.8 µM, hits give high values] | activation [4] -1.04% [at 15.8 µM] | activity change, negative = cytotoxicity [5] -0.426% [at 13.5 µM] | activity change, negative = cytotoxicity [6] 4.54% [at 13.5 µM] | activity change, negative = cytotoxicity [7] 15.4% [at 13.5 µM] | activity, negative = inhibition [8] 81.1% [at 12.7 µM] | activation [9] -10% [at 15.9 µM] | activity, negative = inhibition [10] 9.6% [at 12.6 µM] | activation [11] 0.215% [at 15.8 µM] | activation [12] -0.819% [at 19 µM] | activity change, negative = inhibition [13] -0.412% [at 18.9 µM] | activity change, negative = inhibition [17] -0.0462% [at 19 µM] | activation [15] -3.57% [at 19 µM] | activity change, negative = inhibition [16] 7.52% [at 18.9 µM]

CC/C(C)=N\O[Si](C)(O/N=C(\C)CC)O/N=C(\C)CC
active: Potency [10] 3.39 µM
inactive: Potency [1] | Potency [2] | Potency [3] | Potency [4] | Potency [18] | Potency [6] | Potency [7] | Potency [9] | Potency [11] | Potency [12] | Potency [13] | Potency [17] | Potency [15] | Potency [16]

NC(N)=NCCC[C@H](N)C(=O)O
inactive: activity change, negative = cytotoxicity [1] -4.64% [at 8.39 µM] | activity, positive = activation [2] -5.37% [at 8.39 µM] | activity change [3] 0.97% [at 5.22 µM, hits give high values] | activation [4] -0.0198% [at 6.97 µM] | activity change, negative = cytotoxicity [5] -0.294% [at 5.99 µM] | activity change, negative = cytotoxicity [6] 1.88% [at 5.99 µM] | activity change, negative = cytotoxicity [7] -8.01% [at 5.99 µM] | activity, negative = inhibition [8] 19.6% [at 5.62 µM] | activation [9] 2.81% [at 7.02 µM] | activity, negative = inhibition [10] -1.41% [at 5.58 µM] | activation [11] -0.347% [at 6.97 µM] | activation [12] 4.27% [at 8.39 µM] | activity change, negative = inhibition [17] 0.0181% [at 8.39 µM] | activation [15] -13.5% [at 8.39 µM] | activity change, negative = inhibition [16] 5.33% [at 8.38 µM]
